Here are results for 28 molecules from PubChem BioAssay (Tox21).

Values without a mark were called inactive. Inconclusive results are not listed. Activity calls are given as the source filed them. Unless noted, calls follow the shape of the dose curve; as a rule, active = well fitted curve in the direction sought with a large enough effect in the repeat runs; inconclusive = weak or mixed curves; inactive = no such curve, though single readings can be large; an effect the other way counts as inactive or inconclusive.

In assay [1] the target is Acetylcholinesterase (Homo sapiens) (UniProt P22303). Put plainly: Acetylcholinesterase (AChE) small molecule antagonists: fluorescence cell-based qHTS assay (AID 1347398; calls by dose curve; also: nearly all actives have a fitted effect of over 50% in size). Particulars: Potency: AChE activity. In a few lines:
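Cellular AChE activity read as thiocholine from acetylthiocholine hydrolysis, detected by Thiolite Green fluorescence at 490/520 nm after 40 min at room temperature. Compounds were pre-incubated 30 min at 37 C on adherent SH-SY5Y cells.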

The target is the same in assay [2]. Put plainly: Acetylcholinesterase (AChE) small molecule antagonists: enzyme-based qHTS assay with human liver microsomes (AID 1347399; calls by dose curve; also: nearly all actives have a fitted effect of over 60% in size). Particulars: Potency: qHTS inhibition. In a few lines: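 Recombinant human AChE (50 mU/mL in the enzyme mix) and human liver microsomes (0.25 mg/mL final) were preincubated with compound and NADPH (0.25 mg/mL final) for 30 min at 37 C. Acetylthiocholine/DTNB was then added; thiocholine was read colorimetrically after 10 min at room temperature.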
(qHTS replaces the single test concentration by a dilution series.)

The target of assay [3] is Cytochrome P450 2D6 (Homo sapiens) (UniProt P10635). Put plainly: Cytochrome P450 Family 2 Subfamily D Member 6 (CYP2D6) small molecule antagonists: luciferase reporter qHTS assay (AID 1671196). Also: nearly all actives have a fitted effect of over 50% in size. In a few lines:
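Luminogenic proluciferin substrate, CYP2D6 enzyme; 10 min RT preincubation with compound, NADPH regeneration system added, 1 h RT. Stop/detection reagent, 20 min RT, luminescence read (RLU). Signal proportional to CYP activity.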
On the technique in general: Reporter assays use an easily measured gene product as a stand-in for the process of interest.

The target of assay [4] is Cytochrome P450 2C19 (Homo sapiens) (UniProt P33261). Briefly: Cytochrome P450 Family 2 Subfamily C Member 19 (CYP2C19) small molecule antagonists: luciferase reporter qHTS assay (AID 1671197). Also: nearly all actives have a fitted effect of over 65% in size. In short, it runs like this: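 Inhibition of CYP2C19 was scored from loss of luminescence in a P450-Glo proluciferin substrate assay, NADPH-started and run 1 h at 37C, with ketoconazole as positive control.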

Assay [5] addresses Cytochrome P450 2C9 (Homo sapiens) (UniProt P11712). Briefly: Cytochrome P450 Family 2 Subfamily C Member 9 (CYP2C9) small molecule antagonists: luciferase reporter qHTS assay (AID 1671198). Also: nearly all actives have a fitted effect of over 50% in size. In a few lines:
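Enzyme-substrate mix preincubated with compound 10 min at room temperature; reaction started with NADPH regeneration solution, 1 h 37C. Luminescent luciferin product read after 20 min detection reagent.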

The target in assay [6] is Cytochrome P450 1A2 (Homo sapiens) (UniProt P05177). Briefly: Cytochrome P450 Family 1 Subfamily A Member 2 (CYP1A2) small molecule antagonists: luciferase reporter qHTS assay (AID 1671199). Also: nearly all actives have a fitted effect of over 50% in size. In a few lines: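 Luminescence readout (relative luminescence units) after luciferin detection reagent, 20 min RT. Preceded by 1 h room-temperature CYP1A2 reaction with NADPH regeneration solution following 10 min compound preincubation with enzyme and proluciferin substrate. Furafylline positive control.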

In assay [7] the target is Voltage-gated inwardly rectifying potassium channel KCNH2 (Homo sapiens) (UniProt Q12809). Put plainly: Human Ether-a-go-go-Related Gene (hERG) channel small molecule antagonists: fluorescence cell-based qHTS assay (AID 1671200). Also: nearly all actives have a fitted effect of over 50% in size. In short, it runs like this:
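Thallium flux as potassium surrogate: FluxOR II dye loaded 1 h at room temperature into hERG-expressing U2OS cells, then stimulus buffer added after 10 min. Kinetic 480 nm excitation/540 nm emission read, 2 min.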
A general note: Block of hERG is tested as a sign of cardiac risk.

Assay [8] addresses Cytochrome P450 3A4 (Homo sapiens) (UniProt P08684). Briefly: Cytochrome P450 Family 3 Subfamily A Member 4 (CYP3A4) small molecule antagonists: luciferase reporter qHTS assay (AID 1671201). Also: nearly all actives have a fitted effect of over 50% in size. In short, it runs like this: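 Recombinant human CYP3A4 converts a proluciferin substrate to luciferin over 1 h at room temperature after NADPH regeneration solution is added (compound preincubated 10 min); detection reagent stops reaction, luminescence read 20 min later as relative units.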
Potency is read from the fitted curve at half-maximal effect.

Sequence of Voltage-gated inwardly rectifying potassium channel KCNH2 (Homo sapiens) (Q12809 whole entry, looked up): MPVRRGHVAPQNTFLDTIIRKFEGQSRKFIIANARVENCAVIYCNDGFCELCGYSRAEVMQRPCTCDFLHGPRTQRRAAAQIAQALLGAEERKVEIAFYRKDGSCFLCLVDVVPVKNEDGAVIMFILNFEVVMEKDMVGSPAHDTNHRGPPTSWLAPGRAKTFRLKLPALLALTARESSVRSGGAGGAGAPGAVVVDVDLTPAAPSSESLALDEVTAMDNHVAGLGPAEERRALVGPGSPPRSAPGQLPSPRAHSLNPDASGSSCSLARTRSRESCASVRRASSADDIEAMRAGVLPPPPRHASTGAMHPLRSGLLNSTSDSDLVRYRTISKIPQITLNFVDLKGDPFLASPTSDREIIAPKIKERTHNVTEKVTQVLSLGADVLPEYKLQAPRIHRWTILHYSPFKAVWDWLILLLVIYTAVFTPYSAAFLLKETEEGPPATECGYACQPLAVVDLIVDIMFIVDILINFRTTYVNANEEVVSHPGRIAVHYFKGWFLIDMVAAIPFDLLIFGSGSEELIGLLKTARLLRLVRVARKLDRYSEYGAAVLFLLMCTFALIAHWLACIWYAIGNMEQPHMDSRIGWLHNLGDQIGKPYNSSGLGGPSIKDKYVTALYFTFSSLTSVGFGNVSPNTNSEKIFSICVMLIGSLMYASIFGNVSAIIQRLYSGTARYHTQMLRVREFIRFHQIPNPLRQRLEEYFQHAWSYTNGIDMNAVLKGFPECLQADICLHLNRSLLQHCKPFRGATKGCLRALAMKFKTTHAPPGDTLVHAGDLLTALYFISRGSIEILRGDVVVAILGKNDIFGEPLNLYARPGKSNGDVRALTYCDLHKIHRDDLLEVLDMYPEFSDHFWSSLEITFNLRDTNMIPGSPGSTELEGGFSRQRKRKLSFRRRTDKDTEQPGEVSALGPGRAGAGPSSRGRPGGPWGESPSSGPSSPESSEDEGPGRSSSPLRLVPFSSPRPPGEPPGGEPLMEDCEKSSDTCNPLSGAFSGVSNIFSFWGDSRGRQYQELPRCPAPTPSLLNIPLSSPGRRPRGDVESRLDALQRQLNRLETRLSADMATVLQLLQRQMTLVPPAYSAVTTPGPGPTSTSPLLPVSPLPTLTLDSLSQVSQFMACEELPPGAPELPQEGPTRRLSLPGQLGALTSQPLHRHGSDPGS
Sequence of Cytochrome P450 2D6 (Homo sapiens) (P10635 whole entry, looked up): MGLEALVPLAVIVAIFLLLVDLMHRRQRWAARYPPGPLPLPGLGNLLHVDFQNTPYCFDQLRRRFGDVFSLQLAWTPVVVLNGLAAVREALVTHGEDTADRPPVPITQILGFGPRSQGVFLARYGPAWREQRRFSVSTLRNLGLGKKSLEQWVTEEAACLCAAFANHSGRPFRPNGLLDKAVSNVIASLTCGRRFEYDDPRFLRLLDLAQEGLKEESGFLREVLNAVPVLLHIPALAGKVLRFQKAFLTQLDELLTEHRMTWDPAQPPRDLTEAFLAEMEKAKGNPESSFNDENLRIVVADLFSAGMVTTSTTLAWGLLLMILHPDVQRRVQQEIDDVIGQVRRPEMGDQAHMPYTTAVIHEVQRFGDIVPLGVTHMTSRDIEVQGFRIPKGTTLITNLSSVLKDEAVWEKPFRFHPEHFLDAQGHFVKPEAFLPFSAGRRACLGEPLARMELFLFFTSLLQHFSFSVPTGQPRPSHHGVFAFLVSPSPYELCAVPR
Sequence of Cytochrome P450 2C19 (Homo sapiens) (P33261 whole entry, looked up): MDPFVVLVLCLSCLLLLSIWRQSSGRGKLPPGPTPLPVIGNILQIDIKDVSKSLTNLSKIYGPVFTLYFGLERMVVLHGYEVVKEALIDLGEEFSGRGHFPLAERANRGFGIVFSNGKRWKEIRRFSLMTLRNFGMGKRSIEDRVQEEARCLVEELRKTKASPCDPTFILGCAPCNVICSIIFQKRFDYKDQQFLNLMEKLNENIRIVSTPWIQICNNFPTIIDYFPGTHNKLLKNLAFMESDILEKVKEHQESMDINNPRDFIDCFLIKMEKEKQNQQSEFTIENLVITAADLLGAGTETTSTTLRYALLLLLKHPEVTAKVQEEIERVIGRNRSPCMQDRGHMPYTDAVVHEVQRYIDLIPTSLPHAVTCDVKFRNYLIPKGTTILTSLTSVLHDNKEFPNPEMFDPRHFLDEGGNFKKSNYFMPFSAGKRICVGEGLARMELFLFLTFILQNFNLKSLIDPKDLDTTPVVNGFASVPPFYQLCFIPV
Sequence of Acetylcholinesterase (Homo sapiens) (P22303 whole entry, looked up): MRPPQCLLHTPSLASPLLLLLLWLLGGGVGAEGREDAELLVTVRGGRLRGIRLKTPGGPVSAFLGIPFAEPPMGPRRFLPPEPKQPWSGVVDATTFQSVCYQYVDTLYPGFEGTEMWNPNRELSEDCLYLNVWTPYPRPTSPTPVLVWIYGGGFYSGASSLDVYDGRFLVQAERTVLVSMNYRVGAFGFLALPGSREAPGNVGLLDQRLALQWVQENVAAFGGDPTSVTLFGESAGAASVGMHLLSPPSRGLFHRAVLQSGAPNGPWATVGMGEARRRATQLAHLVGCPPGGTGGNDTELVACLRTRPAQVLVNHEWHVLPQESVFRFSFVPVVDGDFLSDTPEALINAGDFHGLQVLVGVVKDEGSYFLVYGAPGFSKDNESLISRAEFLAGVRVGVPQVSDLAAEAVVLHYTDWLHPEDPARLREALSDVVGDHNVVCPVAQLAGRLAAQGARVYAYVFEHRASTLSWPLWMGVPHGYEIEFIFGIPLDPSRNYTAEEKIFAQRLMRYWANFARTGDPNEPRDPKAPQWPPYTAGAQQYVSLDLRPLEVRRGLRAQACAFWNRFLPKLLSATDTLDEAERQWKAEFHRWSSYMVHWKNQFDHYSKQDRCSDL
Sequence of Cytochrome P450 1A2 (Homo sapiens) (P05177 whole entry, looked up): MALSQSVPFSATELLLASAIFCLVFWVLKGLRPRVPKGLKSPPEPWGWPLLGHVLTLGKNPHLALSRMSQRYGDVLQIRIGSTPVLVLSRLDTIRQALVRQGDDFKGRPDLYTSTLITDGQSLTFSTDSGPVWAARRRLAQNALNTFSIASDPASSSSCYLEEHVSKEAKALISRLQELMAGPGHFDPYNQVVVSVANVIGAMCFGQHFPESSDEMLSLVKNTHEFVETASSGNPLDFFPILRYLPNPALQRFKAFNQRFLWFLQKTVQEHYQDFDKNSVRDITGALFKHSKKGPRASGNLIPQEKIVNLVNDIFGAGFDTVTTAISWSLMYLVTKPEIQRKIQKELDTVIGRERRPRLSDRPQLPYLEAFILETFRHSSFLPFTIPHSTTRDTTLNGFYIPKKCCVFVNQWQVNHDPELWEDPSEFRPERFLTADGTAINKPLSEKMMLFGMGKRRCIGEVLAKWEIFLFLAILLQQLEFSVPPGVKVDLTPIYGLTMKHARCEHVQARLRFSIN
Sequence of Cytochrome P450 3A4 (Homo sapiens) (P08684 whole entry, looked up): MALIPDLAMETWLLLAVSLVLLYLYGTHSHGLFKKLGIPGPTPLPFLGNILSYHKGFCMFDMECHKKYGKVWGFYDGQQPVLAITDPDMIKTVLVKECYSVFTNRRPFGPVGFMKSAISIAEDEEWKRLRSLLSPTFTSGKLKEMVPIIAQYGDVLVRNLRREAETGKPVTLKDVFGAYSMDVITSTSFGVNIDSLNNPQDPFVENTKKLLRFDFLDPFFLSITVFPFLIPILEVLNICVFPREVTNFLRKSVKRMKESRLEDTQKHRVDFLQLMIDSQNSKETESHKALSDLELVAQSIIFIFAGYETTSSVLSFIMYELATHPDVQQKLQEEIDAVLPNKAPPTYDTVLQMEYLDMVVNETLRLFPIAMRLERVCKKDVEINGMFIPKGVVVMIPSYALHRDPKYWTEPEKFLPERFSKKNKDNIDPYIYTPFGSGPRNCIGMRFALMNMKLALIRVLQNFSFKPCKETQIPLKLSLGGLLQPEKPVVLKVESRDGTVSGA
Sequence of Cytochrome P450 2C9 (Homo sapiens) (P11712 whole entry, looked up): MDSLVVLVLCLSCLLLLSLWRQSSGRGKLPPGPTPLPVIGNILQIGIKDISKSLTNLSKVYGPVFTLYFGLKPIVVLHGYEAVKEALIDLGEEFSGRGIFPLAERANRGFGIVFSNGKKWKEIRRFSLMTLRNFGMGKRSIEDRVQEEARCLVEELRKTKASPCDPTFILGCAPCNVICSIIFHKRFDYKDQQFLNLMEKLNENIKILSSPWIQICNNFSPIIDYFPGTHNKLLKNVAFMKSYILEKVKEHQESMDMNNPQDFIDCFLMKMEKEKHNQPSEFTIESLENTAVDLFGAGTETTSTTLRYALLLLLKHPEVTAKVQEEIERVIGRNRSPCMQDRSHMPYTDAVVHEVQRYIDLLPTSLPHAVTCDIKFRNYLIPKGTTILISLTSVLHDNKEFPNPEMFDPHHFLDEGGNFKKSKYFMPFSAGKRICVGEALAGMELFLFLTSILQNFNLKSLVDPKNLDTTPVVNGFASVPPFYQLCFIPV

Turning to `O=C(Nc1ccccc1)c1ccccc1I`, the Potency entry in assay [1], in assay [2] and in assay [7] was “inactive” each time. The Potency was 35.6 µM (active) in assay [3]; 22.4 µM (active) in assay [4]; 39.9 µM (active) in assay [5]; 20 µM (active) in assay [6]; 15.9 µM (active) in assay [8].

Consider `CCOP(=S)(Oc1cnc(C(C)(C)C)nc1)OC(C)C` (centres undefined), for which the Potency was 39.9 µM (active) in assay [1]; 10 µM (active) in assay [2]; 35.6 µM (active) in assay [3]; 0.356 µM (active) in assay [4]; 1.59 µM (active) in assay [5]; 22.4 µM (active) in assay [6]. Also, the Potency in assay [8] was 1.59 µM (active).

`CC1CCCCC1NC(=O)Nc1ccccc1` (centres undefined): the Potency entry in assay [1] and in assay [2] was “inactive” throughout. The Potency was 71 µM (active) in assay [3]; 11.2 µM (active) in assay [4]; 35.6 µM (active) in assay [5]; 31.7 µM (active) in assay [6]; 11.2 µM (active) in assay [8].

On to `O=[N+]([O-])c1ccc2c3c(cccc13)CC2`, for which the Potency result in assay [1], in assay [2], in assay [3], in assay [5] and in assay [7] was “inactive” throughout. Also, the Potency in assay [4] is 35.6 µM (active).

On to `ClC(Cl)Br`, for which the Potency entry in assay [1], in assay [2], in assay [3], in assay [4], in assay [5] and in assay [6] was “inactive” in each case. For the same molecule, the Potency result in assay [7] and in assay [8] was “inactive” each time.

For the molecule `CCC/C(=N\OCC)C1=C(O)CC(CC(C)SCC)CC1=O` (centres undefined), the Potency entry in assay [1], in assay [2] and in assay [8] was “inactive” in each case. In addition, the Potency is 11.3 µM (active) in assay [3], 8.99 µM (active) in assay [4], 31.9 µM (active) in assay [5] and 35.8 µM (active) in assay [6].

Turning to `CCOC(=O)N(C)C(=O)CSP(=S)(OCC)OCC`, the Potency result in assay [1], in assay [2] and in assay [7] was “inactive” each time. Further, the Potency in assay [3] is 28.3 µM (active); in assay [4], 0.126 µM (active); in assay [5] it was 0.71 µM (active); in assay [6], 3.17 µM (active); in assay [8], 2.24 µM (active).

On to `O=NN1CCN(N=O)CC1`, for which the Potency result in assay [1], in assay [2], in assay [3], in assay [4], in assay [5] and in assay [6] was “inactive” throughout. Also, the Potency result in assay [7] and in assay [8] was “inactive” each time.

As to `CCc1cc2c(s1)-n1c(C)nnc1CN=C2c1ccccc1Cl`, the Potency entry in assay [1], in assay [2], in assay [3], in assay [4], in assay [5] and in assay [6] was “inactive” throughout. Also, the Potency result in assay [7] and in assay [8] was “inactive” in each case.

With `c1cc[c]([Hg][c]2ccccc2)cc1`, the Potency result in assay [1], in assay [2], in assay [7] and in assay [8] was “inactive” throughout. Further, the Potency in assay [3] was 1 µM (active); in assay [4], 22.4 µM (active); in assay [5], 31.7 µM (active); in assay [6], 10 µM (active).

Take `O=C1OC(CCN2CCCCC2)OC1(c1ccccc1)c1ccccc1` (centres undefined): the Potency entry in assay [1] and in assay [2] was “inactive” throughout. Moreover, the Potency in assay [3] is 0.871 µM (active); in assay [4], 38.9 µM (active); in assay [5], 15.5 µM (active); in assay [7], 848 nM (active).

In the case of `N#CC(O)c1ccccc1` (centres undefined), the Potency entry in assay [1], in assay [2], in assay [4], in assay [5] and in assay [8] was “inactive” throughout. Also, the Potency in assay [3] was 35.5 µM (active).

Consider `CC(C)COP(=O)(OCC(C)C)OCC(C)C`, for which the Potency result in assay [1], in assay [2], in assay [3], in assay [4], in assay [5] and in assay [7] was “inactive” each time. Further, the Potency entry in assay [8] is “inactive”.

Turning to `O=C(O)c1ccc2[nH]cc(CCCCN3CC=C(c4ccccc4)CC3)c2c1`, the Potency entry in assay [1], in assay [2], in assay [4], in assay [5], in assay [7] and in assay [8] was “inactive” throughout. The Potency in assay [3] was 12.3 µM (active).

In the case of `CN(C)CCc1ccc(O)cc1`, the Potency entry in assay [1], in assay [2], in assay [3], in assay [4], in assay [5] and in assay [7] was “inactive” each time. Besides, the Potency result in assay [8] is “inactive”.

Turning to `O=C1OC(c2ccc(O)c(S(=O)(=O)O)c2)(c2ccc(O)c(S(=O)(=O)O)c2)c2c(Br)c(Br)c(Br)c(Br)c21`, the Potency entry in assay [1], in assay [2], in assay [3], in assay [4], in assay [6] and in assay [7] was “inactive” throughout. Besides, in assay [8], the Potency entry is “inactive”.

Turning to `N#CCBr`, the Potency entry in assay [1], in assay [2], in assay [3], in assay [4], in assay [6] and in assay [7] was “inactive” in each case. Also, the Potency entry in assay [8] is “inactive”.

`CCCCN(CCCCO)N=O`: the Potency entry in assay [1], in assay [2], in assay [3], in assay [4] and in assay [6] was “inactive” in each case.

On to `C=CC1CC=CCC1` (centres undefined), for which the Potency entry in assay [1], in assay [2], in assay [3], in assay [4], in assay [5] and in assay [7] was “inactive” in each case. Also, in assay [8], the Potency result was “inactive”.

Turning to `CCCCOC(=O)c1ccccc1N`, the Potency result in assay [1], in assay [2], in assay [3], in assay [7] and in assay [8] was “inactive” each time. The Potency is 28.4 µM (active) in assay [4] and 8.99 µM (active) in assay [6].

Turning to `Cc1nc(N)nc(N)n1`, the Potency result in assay [1], in assay [2], in assay [3], in assay [4], in assay [5] and in assay [8] was “inactive” throughout.

Regarding `Cc1cnc[nH]1`, the Potency result in assay [1], in assay [2], in assay [4] and in assay [7] was “inactive” throughout. Besides, the Potency in assay [3] was 34.2 µM (active).

Consider `CCC1(c2ccccc2)C(=O)NC(=O)NC1=O`, for which the Potency entry in assay [1], in assay [2], in assay [4], in assay [5], in assay [7] and in assay [8] was “inactive” in each case. For the same molecule, the Potency in assay [3] was 11.5 µM (active).

`CCC(C)n1c(=O)[nH]c(C)c(Br)c1=O` (centres undefined): the Potency entry in assay [1], in assay [2], in assay [3], in assay [7] and in assay [8] was “inactive” throughout. Also, in assay [4], the Potency is 39.9 µM (active).

With `C1CCC(C2CCCCC2)CC1`, the Potency result in assay [1], in assay [2], in assay [3], in assay [4], in assay [5] and in assay [8] was “inactive” throughout.

Consider `O=C(O)C(Br)CBr` (centres undefined), for which the Potency entry in assay [1], in assay [2], in assay [4] and in assay [8] was “inactive” each time. Also, the Potency is 36.2 µM (active) in assay [3] and 64.4 µM (active) in assay [6].

For `Nc1cnn(-c2ccccc2)c(=O)c1Cl`, the Potency entry in assay [1], in assay [2], in assay [3], in assay [4], in assay [7] and in assay [8] was “inactive” in each case.

For the molecule `CCNc1nc(NC(C)C)nc(OC)n1`, the Potency entry in assay [1], in assay [2], in assay [3], in assay [5] and in assay [7] was “inactive” throughout. Moreover, in assay [4], the Potency is 25.2 µM (active).
